Experimental data published in PubChem BioAssay.

Experiments:
PEG-3 [1] = target: PEG-3 (UniProt Q6IN02); test: inhibition of PEG-3 promoter-driven reporter – cell-based, HeLa, luciferase, CREF/GAPDH counter-screen panel, dose response (AID 624167); details: CREF/GAPDH counter-screens; HeLa PEG-Prom luciferase reporter, overnight, run 1, dose range 1, at 100 µM (top of the series) unless noted
PEG-3 [2] = target: PEG-3 (UniProt Q6IN02); test: as above; details: CREF/GAPDH counter-screens; HeLa PEG-Prom luciferase reporter, overnight, run 2, dose range 1, at 100 µM (top of the series) unless noted

PEG-3, sequence (Q6IN02 whole entry, looked up): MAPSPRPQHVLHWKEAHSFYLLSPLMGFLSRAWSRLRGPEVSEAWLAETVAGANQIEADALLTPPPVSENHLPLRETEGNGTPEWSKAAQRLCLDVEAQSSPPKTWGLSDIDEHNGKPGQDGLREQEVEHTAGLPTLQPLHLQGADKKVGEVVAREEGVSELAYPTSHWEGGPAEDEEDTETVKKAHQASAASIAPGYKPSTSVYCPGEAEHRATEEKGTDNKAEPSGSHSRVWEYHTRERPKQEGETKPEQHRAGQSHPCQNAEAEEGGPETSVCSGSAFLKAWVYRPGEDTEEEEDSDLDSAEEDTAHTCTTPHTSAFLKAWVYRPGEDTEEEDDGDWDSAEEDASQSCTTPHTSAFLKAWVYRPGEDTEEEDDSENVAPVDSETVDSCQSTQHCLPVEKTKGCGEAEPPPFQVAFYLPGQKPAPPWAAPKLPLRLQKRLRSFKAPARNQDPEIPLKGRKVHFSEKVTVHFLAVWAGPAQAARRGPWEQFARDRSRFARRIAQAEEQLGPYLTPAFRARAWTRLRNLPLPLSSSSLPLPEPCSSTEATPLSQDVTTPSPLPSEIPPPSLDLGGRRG

| Structure (SMILES) | inhibition (PEG-3 [1]) [%] | inhibition (PEG-3 [2]) |
| --- | --- | --- |
| Cc1cc(C)nc(NC(=O)c2c(F)c(F)c(F)c(C(=O)Nc3cc(C)cc(C)n3)c2F)c1 | 96.5 | 98.3% |
| CC(C)CC(N)c1csc(Nc2ccc(C(=O)N(C)Cc3ccccc3)cn2)n1 (stereo not drawn) | 96.3 | 102% |
| COc1cc(/C=C/[N+](=O)[O-])ccc1OC(=O)/C=C/c1ccc(F)cc1 | -70.5 | -151% |
| COC(=O)c1ccccc1-c1ccc(/C=N/Nc2nc(N3CCCC3)nc(N3CCCC3)n2)o1 | 100 | 102% |
| COC(=O)c1cn(NC(=O)c2cc([N+](=O)[O-])ccc2F)c(=O)c2ccccc12 | 95.3 | 94% |
| Cc1cc(-n2c(SCC(=O)Nc3ccc(F)c(F)c3)nc3n[nH]c(C)c3c2=N)ccc1Cl | 100 | 95.3% |
| Cc1nn(-c2ccccc2Cl)c(Cl)c1/C=N/Nc1nc2ccccc2s1 | 57.6 | 47.3% |
| Cc1ccc2cc3c(N)c4c(C)ccc(C)c4nc3nc2c1 | 94.6 | 93.7% |
| O=[N+]([O-])c1ccc(-c2nc(Nc3cccc(O)c3)c3ccccc3n2)cc1 | 99.4 | 101% |
| COc1ccc(CC(N)c2csc(Nc3cccc(OC)n3)n2)cc1 (stereo not drawn) | 98.9 | 100% |
| CN(C)CCCN1c2ccccc2Sc2ccc3ccccc3c21 | 94.6 | 98.6% |
| CC1(C)CC(NC(=O)c2sc3cc(Cl)ccc3c2Cl)CC(C)(C)N1 | 99.4 | 101% |
| Cc1ccc(C2=NC(=O)/C(=C/c3cc(O)c(O)c(Br)c3)S2)cc1 | 88.6 | 79.4% |
| COc1ccc(C(=O)Nc2cccc(C(=O)N/N=C/c3ccc(OC)cc3OC)c2)cc1 | 84.1 | 93.1% |
| COc1cc(CNCCN2CCOCC2)ccc1OCc1ccc(Cl)cc1Cl | 102 | 101% |
| CCn1c2ccccc2c2cc(NC(=O)C(C)OC(=O)c3ccc(NC(=O)CC#N)cc3)ccc21 (stereo not drawn) | 97.5 | 83.1% |
| COc1ccc(N(Cc2cc3cc(OC)ccc3[nH]c2=O)S(=O)(=O)c2ccc(NC(C)=O)cc2)cc1 | 89.7 | 89.7% |

| Structure (SMILES) | inhibition (PEG-3 [1]) [%] | inhibition (PEG-3 [2]) |
| --- | --- | --- |
| CC(C)(C)c1ccc(CN2N=Nc3ccccc3S2(=O)=O)cc1 | 98.8 | 100% |
| Cc1ccc(C)c(OCC(O)CN2CCC(CN3C(=O)c4cccc5cccc(c45)C3=O)CC2)c1 (stereo not drawn) | 99.2 | 96.1% |
| CN1CCC(NC(=O)c2cc(-c3cccc(Br)c3)nc3ccccc23)CC1 | 100 | 101% |
| CCc1ccc(O)c(CNCCNCc2cc(CC)ccc2O)c1 | 102 | 101% |
| CC1CCCCN1CCNC(=O)c1ccc2c(=O)n(Cc3ccc(Cl)cc3)c(=S)[nH]c2c1 (stereo not drawn) | 101 | 99.1% |
| O=S(=O)(N[C@H]1C[C@@H](NS(=O)(=O)OCC(Cl)(Cl)Cl)C2CCCCC21)OCC(Cl)(Cl)Cl (stereo partly drawn) | 99.2 | 101% |
| CC(=O)Nc1cccc(-c2ccnc3c2CC(C)(C(=O)Nc2cccc(OC(F)(F)F)c2)O3)c1 (stereo not drawn) | 68.6 | 77.1% |
| NC(N)=N/N=C/c1cccc(Cl)c1Cl | 97.9 | 99.4% |
| CCn1cc(C(=O)NCCC(C)C)c(=O)c2cc(F)c(N3CCN(C(=O)c4ccco4)CC3)cc21 | 32.2 | 101% [run 2, dose range 1, at 50 µM] |
| COc1cccc(C(=O)O/N=C(\N)c2ccccn2)c1 | 102 | 95.8% |
| COc1ccccc1CNC(=O)c1c(N)n(CCCN2CCOCC2)c2nc3ccccc3nc12 | 99.1 | 99% |
| CCOC(=O)c1ccc(NC(=O)C2CCCN(S(=O)(=O)c3ccc(F)cc3)C2)cc1 (stereo not drawn) | 97.3 | 100% |
| Fc1ccc([C@@H]2CCNC[C@H]2COc2ccc3c(c2)OCO3)cc1 | 102 | 101% |
| CC(C)CC1C(=O)N(Cc2cn(CCC3OCCO3)nn2)CCS(=O)(=O)N1Cc1ccc(-c2ccc(F)cc2)cc1 (stereo not drawn) | 98.1 | 93.8% |
| O=C(Nc1ccccc1)c1nc[nH]c1C(=O)NCCCNC(=O)c1[nH]cnc1C(=O)Nc1ccccc1 | -24.6 | 96.8% |
| Cc1cc(C)cc(NC(=O)Cn2c(=O)oc3cc(S(=O)(=O)N4CCC(C)CC4)ccc32)c1 | 19.2 | 47.7% |
| CC(NNC(=S)N1CCN(c2ccccn2)CC1)c1nccc2ccccc12 (stereo not drawn) | 98.7 | 99.9% |
